Hit rate of the full screen: of about 220,000 compounds, about 370 (0.17%) were called active. The sample holds actives, similar compounds and a random draw of the others, so the mix is not that of the screen. Unmarked numbers belong to inactive results.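 Rule for the calls: active = inhibition above the mean inhibition of all tested compounds plus 3 SD, set separately per screening campaign (cut at about 2.9% in these data); inactive = the rest.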
Each compound was assayed against Eukaryotic translation initiation factor 2-alpha kinase 3 (Homo sapiens) (UniProt Q9NZJ5) (assay: block of dimerizer-induced PERK translation repression, primary screen, PERK inhibitor project, CHO PERK-DD cells, SEAP luminescence, HTS (AID 1416;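 note: PERK kinase domain activated by AP20187 dimerizer at 100 nM; 0% = DMSO with dimerizer and 100% = rapamycin at 8.4 µM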)). Conditions: CHO PERK-DD fusion, SEAP luminescence translation reporter; at 5.6 µM; stronger effect = higher value.
Sequence of Eukaryotic translation initiation factor 2-alpha kinase 3 (Homo sapiens) (Q9NZJ5 whole entry, looked up, the tested form may be a part): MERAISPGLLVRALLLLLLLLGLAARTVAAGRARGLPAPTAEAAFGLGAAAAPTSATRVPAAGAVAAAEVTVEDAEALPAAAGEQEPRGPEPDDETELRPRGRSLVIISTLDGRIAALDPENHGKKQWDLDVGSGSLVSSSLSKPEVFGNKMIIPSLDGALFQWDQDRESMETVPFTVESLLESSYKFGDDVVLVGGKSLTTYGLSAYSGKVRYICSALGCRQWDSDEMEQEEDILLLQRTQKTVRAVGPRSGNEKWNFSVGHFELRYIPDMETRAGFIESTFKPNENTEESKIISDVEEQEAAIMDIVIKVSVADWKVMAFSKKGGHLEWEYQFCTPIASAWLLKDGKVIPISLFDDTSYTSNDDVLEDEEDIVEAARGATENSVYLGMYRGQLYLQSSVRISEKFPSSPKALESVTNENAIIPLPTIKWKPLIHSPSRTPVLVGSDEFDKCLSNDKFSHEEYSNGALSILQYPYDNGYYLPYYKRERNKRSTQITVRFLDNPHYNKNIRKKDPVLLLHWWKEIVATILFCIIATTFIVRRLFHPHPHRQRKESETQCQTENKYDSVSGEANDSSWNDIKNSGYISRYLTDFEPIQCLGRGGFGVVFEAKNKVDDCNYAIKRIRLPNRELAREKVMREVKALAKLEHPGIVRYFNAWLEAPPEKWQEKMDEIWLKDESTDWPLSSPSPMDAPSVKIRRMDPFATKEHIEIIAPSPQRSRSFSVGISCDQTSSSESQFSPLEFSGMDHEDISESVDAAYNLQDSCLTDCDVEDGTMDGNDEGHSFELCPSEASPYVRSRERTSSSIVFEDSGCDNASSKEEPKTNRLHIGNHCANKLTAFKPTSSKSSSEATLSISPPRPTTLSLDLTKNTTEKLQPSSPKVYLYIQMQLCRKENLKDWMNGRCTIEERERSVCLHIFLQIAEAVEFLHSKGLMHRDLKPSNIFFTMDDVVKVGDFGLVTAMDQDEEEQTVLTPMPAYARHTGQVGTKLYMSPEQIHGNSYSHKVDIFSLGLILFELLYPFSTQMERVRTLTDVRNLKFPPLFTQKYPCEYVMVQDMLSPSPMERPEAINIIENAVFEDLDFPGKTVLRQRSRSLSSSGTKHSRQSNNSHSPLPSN
In the case of `CCN(CC)CC1(O)CCN(C(=O)c2ccc(Cl)c(Cl)c2)CC1`, the inhibition is reported as 1.07%.
Work on `C[C@H](NC(=O)NCCc1ccccc1)C(=O)O` yielded an inhibition of 1.63%.
In the case of `COCCNC(=O)CN(C(=O)CCC(=O)Nc1cc(C)on1)c1ccc(C)cc1C`, the inhibition is reported as 3.05% (active).
In the case of `O=C(Nc1ccccc1)OCc1cc(-c2ccc(Cl)cc2)on1`, the inhibition is reported as 3.15% (active).
`Cc1cc(NC(=O)CCC(=O)N(CC(=O)NCC2CCCO2)c2ccccc2C)no1` (centres undefined) was tested, and the inhibition was 0.7%.
`O=C(O)CCCC(=O)Nc1ccccc1-n1ccnc1` was tested, and the inhibition was 3.15% (active).
Compound `Cc1ccc(N2C(=O)C(Cc3ccccc3)NC2=S)cc1` (centres undefined) has an inhibition of -0.27%.
In the case of `Cc1c(Cl)c([N+](=O)[O-])nn1CC(=O)NCC1CCCO1` (centres undefined), the inhibition is reported as 0.38%.
In the case of `COc1ccc(-n2c(C)nc3c(cnn3-c3ccccc3)c2=O)cc1`, the inhibition is reported as -0.16%.
With `Cc1ccccc1C1=N/C(=C/c2cccnc2)C(=O)O1` the inhibition was 0.44%.
Work on `Cc1ccc(C(C)(C)C)c(OCCCCN2CCCC2)c1` yielded an inhibition of -1.02%.
`O=C1c2ccccc2C(=O)c2c1cccc2N1CCN(CCO)CC1` showed an inhibition of -0.7%.
In the case of `O=C1C=CC(=O)N1c1ccc(N2CCCCC2)cc1`, the inhibition is reported as 3.21% (active).
Compound `CCn1cc(CN2CCCC(CNS(=O)(=O)Cc3ccccc3)C2)cn1` (centres undefined) has an inhibition of 1.56%.
Work on `NC(=O)c1ccc(N2CCOCC2)nc1` yielded an inhibition of 2.55%.
Work on `CCc1cc(C(N)=O)c(NC(=O)c2ccc(OC)cc2)s1` yielded an inhibition of 0.45%.
In the case of `COc1cc(C(=O)N2CCN(C/C=C/c3ccccc3)CC2)cc(OC)c1C`, the inhibition is reported as -0.57%.
With `Cc1cc(/C=N/NC(=O)CC2(C)OCCO2)c(C)n1-c1ccc(Cl)c(Cl)c1` the inhibition was -0.35%.
With `Cn1nccc1NC(=O)Nc1ccc(OC(F)(F)F)cc1` the inhibition was 4.03% (active).
Compound `CN1CCN(c2ccc(NC(=O)c3ccc4c(c3)[nH]c(=O)n4Cc3ccc(F)cc3)cc2)CC1` has an inhibition of 0.51%.
Compound `Cc1cnc(NC(=O)CSc2nnc(C)s2)s1` has an inhibition of 1.08%.
For `CC(C)CCSc1ncnc2c1oc1nc3c(cc12)COC(C)(C)C3`, the inhibition was -0.1%.
In the case of `CCCn1nnnc1NC(=O)COc1ccc(Cl)cc1C`, the inhibition is reported as -0.15%.
`Cc1ccc(C2Nc3ccccc3C(=O)N2CCN2CCNC2=O)cc1` (centres undefined) was tested, and the inhibition was 0.32%.
`CCOc1ccc(/C=N/NC(=O)CSc2ccccn2)cc1O` showed an inhibition of -0.92%.
Compound `COc1cccc(-c2ccc(C#N)c(SCC(=O)NCCc3ccc(Cl)cc3)n2)c1` has an inhibition of 1.75%.
`COc1ccc(CC(NC(C)=O)C(=O)NC2CCN(C(=O)c3ccc(OC)c(OC)c3)CC2)cc1OC` (centres undefined) showed an inhibition of 0.49%.
`O=C(NC(=O)N1CCOCC1)c1ccccc1` showed an inhibition of 0.27%.
Work on `CCCCC(CC(C)O)c1n[nH]c(=S)n1-c1ccccc1` (centres undefined) yielded an inhibition of 0.58%.
`O=C1CCC(=O)N1c1ccc(NCCc2ccccc2F)c([N+](=O)[O-])c1` showed an inhibition of -0.58%.
With `CS/C(=C\[N+](=O)[O-])Nc1ccc(C)cc1` the inhibition was 1.47%.
`CCCS(=O)(=O)N1CCC(CCOc2ccccc2)(C(=O)OCC)CC1` was tested, and the inhibition was -0.64%.
In the case of `COc1cc(/C=C/C(=O)OCC(=O)NC(=O)NCc2ccccc2)ccc1OCC#N`, the inhibition is reported as 0.97%.
For `O=C(O)COc1nsnc1N1CCOCC1`, the inhibition was 2.98% (active).
`COc1ccc(-c2csc(NC(=O)COC(=O)c3ccc(Br)o3)n2)cc1` showed an inhibition of 0.82%.
With `O=C(O)CC1(CC(=O)Nc2cccc(C(F)(F)F)c2)CCCC1` the inhibition was 1.02%.
In the case of `C=CCSC(CC)(CC)C(N)=O`, the inhibition is reported as 2.98% (active).
`O=C(Nc1ccc(Cl)cc1)OCc1cc(-c2ccccc2)on1` showed an inhibition of 0.13%.
`Cc1cc(S(=O)(=O)NC2CCCCC2)ccc1OCC(=O)NCc1cccnc1` gave an inhibition of 0.23%.
Compound `C=C(C)CSc1nnc(-c2ccc(C)cc2)n1N` has an inhibition of 0.46%.
Compound `CN(C)S(=O)(=O)c1ccc(NC(=O)N2CCOCC2)cc1` has an inhibition of 0.79%.
`Cc1ccccc1C(=O)Nc1ccc(N2CCCCCC2)cc1` showed an inhibition of -0.25%.
Work on `CC1=C(C(=O)N(C)C)C(c2ccccc2OC(F)F)NC(=O)N1` (centres undefined) yielded an inhibition of 1.73%.
Work on `CC(C)N(C(=O)CSc1nc(COc2ccccc2)nc2ccccc12)C(C)C` yielded an inhibition of 0.48%.
Compound `Cc1ccc(Cl)c(NC(=O)CN(C)CC(=O)Nc2ccc(F)c(F)c2F)c1Cl` has an inhibition of 0.24%.
Work on `CCOC(=O)c1ccc(NC(=O)c2cc(=O)[nH]c3ccccc23)cc1` yielded an inhibition of 0.84%.
In the case of `O=C1C(Cc2ccc(O)cc2)NC(=S)N1Cc1ccccc1` (centres undefined), the inhibition is reported as 3.13% (active).
For `COc1ccccc1CN(C)C(=O)C1(c2ccc(Cl)cc2)CC1`, the inhibition was 0.49%.
With `COc1ccccc1N=C(C)C1=C(O)COC1=O` the inhibition was 0.22%.
`OCCN1CCN(C(=S)c2ccc(-c3ccccc3)cc2)CC1` was tested, and the inhibition was 0.18%.
`N#Cc1c(NC(=O)c2ccc(N3CCOCC3)c([N+](=O)[O-])c2)sc2c1CCCC2` was tested, and the inhibition was 0.19%.
`COc1cccc(Nc2nnc(SCC(=O)N3CC(=O)Nc4ccccc43)s2)c1` showed an inhibition of 0.32%.
Work on `Cn1c(=O)c2cc(S(=O)(=O)NCCC(=O)Nc3ccc(F)cc3F)ccc2n(C)c1=O` yielded an inhibition of 2.78%.
With `CC(CC(=O)Nc1ccccc1)n1ccnc1` (centres undefined) the inhibition was 0.1%.
Compound `CN(c1ccc(OCC(=O)NC2=NCCS2)cc1)S(=O)(=O)c1ccc(F)cc1` has an inhibition of 1.79%.
Work on `CCN(CCCNC(=O)C1CCN(S(=O)(=O)c2cnc[nH]2)CC1)c1ccccc1` yielded an inhibition of -0.73%.
With `CC(=O)c1ccc2c(c1)OCCOCCOc1ccc(C(C)=O)cc1OCCOCCO2` the inhibition was -1%.
`COC(=O)c1cc2n(n1)CCCNC2=O` was tested, and the inhibition was 0.06%.
Compound `CCOc1ccc(C(=O)NC(=S)Nc2ccc(N3CCOCC3)c(Cl)c2)cc1[N+](=O)[O-]` has an inhibition of 1.74%.
